Measurements from the supplement of paper PMC12669032.

system: Coprococcus comes; assay: growth AUC relative to DMSO control (median of replicates) (fraction); higher = more growth (less inhibition), active = hit call of the paper; conditions: 20 µM; 24 h
Procedure, shortened: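 Gut bacterial monocultures were grown anaerobically at 37 °C in mGAM from a starting OD600 of 0.05 with 20 µM compound (1% DMSO), in round-bottom 96-well plates under pierced gas-permeable seals, and OD600 was read hourly for 24 h. With the minimum OD set to 0, area under the growth curve was normalised to the plate median of solvent-only wells, or to row and column medians on the industrial chemical plate. Each value is the median of three biological replicates grown on separate days.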

Growth AUC, inactive:
N#Cc1cc(Cl)c(O)c(Cl)c1 1.02
CCc1cccc(C)c1N(C(=O)C(=O)O)C(C)COC (centres undefined) 1.02
CCC([O-])=C1C(=O)CC(C(=O)[O-])CC1=O.[Ca+2] (centres undefined) 0.957
COC1CCC2(CC1)NC(=O)C(c1cc(C)ccc1C)C2O (centres undefined) 1.04
O.O=C(Nc1ccc(Cl)c(Cl)c1)Nc1cc(Cl)ccc1Oc1ccc(Cl)cc1S(=O)(=O)[O-].[Na+] 0.823
NC(=O)c1nn(-c2c(Cl)cc(C(F)(F)F)cc2Cl)c(N)c1S(=O)C(F)(F)F (centres undefined) 0.958
Cc1nn(C)c(F)c1C(=O)Nc1ccccc1C(C)CC(C)C (centres undefined) 0.985
CCOC(=O)c1nc(C(Cl)(Cl)Cl)n(-c2ccc(Cl)cc2Cl)n1 0.946
CCCCOCN(C(=O)CS(=O)(=O)[O-])c1c(CC)cccc1CC.[Na+] 0.957
CCc1cccc(CC)c1N(COC)C(=O)CS(=O)(=O)[O-].[Na+] 0.971
CCN(CC)C(=O)c1cccc(C)c1 0.974
COC(=O)c1c(Cl)ccc(Cl)c1OC 1.04
CCN(CC)c1nc(C)cc(=O)[nH]1 1.04
CC(C)CNC(=O)N1CCNC1=O 1.01
COC(=O)c1ccccc1S(=O)(=O)NC(=O)n1nc(OCC(C)O)n(C)c1=O (centres undefined) 0.991
CCCNCCOc1c(Cl)cc(Cl)cc1Cl 0.927
CCCCCCCC/C=C\CCCCCCCCCCCC(=O)O 0.96
S=C([S-])NCCNC(=S)[S-].S=C([S-])NCCNC(=S)[S-].[Mn+2].[Zn+2] 0.99
Cc1cc(C)cc(OCC(C)Nc2nc(N)nc(C(C)(C)F)n2)c1 (centres undefined) 0.958
CCOc1ccc(C2(C(=O)OC(C#N)c3cccc(Oc4ccccc4)c3)CC2(Cl)Cl)cc1 (centres undefined) 1.03
CCNc1nc(NCC)nc(OC)n1 1.05
O=c1cccc2n1CCn1c-2cccc1=O 1.01
CCOCOc1ccc(C(=O)Nc2cccc(Cl)c2Cl)cc1 0.977
Cn1cc(C(=O)Nc2ccccc2-c2cc(F)c(F)c(F)c2)c(C(F)F)n1 0.97
CCOCN(C(=O)C(=O)O)c1c(C)cccc1CC 1.01
NC(Cn1cncn1)C(=O)O (centres undefined) 1.01
N#Cc1ccc(CC(=NNC(=O)Nc2ccc(OC(F)(F)F)cc2)c2cccc(C(F)(F)F)c2)cc1 (mixture of isomers) 0.991
C=O 0.998
COC(=O)c1ccc(C(=O)OC)cc1 0.981
N#Cc1c(N)nc(NC2CC2)nc1N 1.01
C#CCN(C)c1c(C#N)cnn1-c1nn2c(c1Cl)CCCC2 0.998
NS(=O)(=O)[O-].[NH4+] 1.06
O=C(O)Cc1c[nH]c2ccccc12 1.03
CCc1nc2ncnn2c(N)c1CCCC(=O)O.Cl 1.02
Cc1cc(C)cc(O)c1 1.02
CCOC(=O)/C(Cl)=C/c1cc(N2C(=O)C3=C(CCCC3)C2=O)ccc1Cl 0.97
c1ccc2c(c1)Cc1ccccc1-2 1.01
CCSc1nc(NC(C)C)nc(NC(C)C)n1 0.984
c1ccc2cc3ccccc3cc2c1 0.927
